Data taken from PMC5540273 (PLoS ONE, 2017).
“And” between values parts separate entries of the source, which are not always exact repeats. Identical values can stand only once. Like-named read-outs stand apart in the source and are kept apart here.

Key:
[1] = tested on: BUB1; details: concentration: 1 μM, replicates: in singlicate, n = 1
[2] = tested on: CAMK1B; details: concentration: 1 μM, replicates: in singlicate, n = 1
[3] = tested on: CAMK1D; details: concentration: 1 μM, replicates: in singlicate, n = 1
[4] = tested on: CAMK1G; details: concentration: 1 μM, replicates: in singlicate, n = 1
[5] = tested on: CAMK1; details: concentration: 1 μM, replicates: in singlicate, n = 1
[6] = tested on: CAMK2A; details: concentration: 1 μM, replicates: in singlicate, n = 1
[7] = tested on: CAMK2B; details: concentration: 1 μM, replicates: in singlicate, n = 1
[8] = tested on: CAMK2D; details: concentration: 1 μM, replicates: in singlicate, n = 1
[9] = tested on: CAMK2G; details: concentration: 1 μM, replicates: in singlicate, n = 1
[10] = tested on: CAMK4; details: concentration: 1 μM, replicates: in singlicate, n = 1
[11] = tested on: CAMKK1; details: concentration: 1 μM, replicates: in singlicate, n = 1
[12] = tested on: CAMKK2; details: concentration: 1 μM, replicates: in singlicate, n = 1
[13] = tested on: CASK; details: concentration: 1 μM, replicates: in singlicate, n = 1
[14] = tested on: T1, CDC2L1; details: concentration: 1 μM, replicates: in singlicate, n = 1
T1 construct: gene CDK11B

[15] = tested on: CDC2L2; details: concentration: 1 μM, replicates: in singlicate, n = 1
[16] = tested on: T2, CDC2L5; details: concentration: 1 μM, replicates: in singlicate; n = 1
T2 construct: gene CDK13

[17] = tested on: T3, CDK11; details: concentration: 1 μM, replicates: in singlicate, n = 1
T3 construct: gene CDK19

[18] = tested on: CDK2; details: concentration: 1 μM, replicates: in singlicate; n = 1
[19] = tested on: CDK3; details: concentration: 1 μM, replicates: in singlicate; n = 1
[20] = tested on: CDK4-cyclinD1; details: concentration: 1 μM, replicates: in singlicate; n = 1
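Also: KINOMEscan kinase panel screen.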

SMILES: Cc1ccc(NC(=O)c2ccnc(N3CCN(C)CC3)c2)cc1-c1ccc(C(=O)NCC2CC2)cc1 [GW775604]
- %Inh [1]: 0%
- %Inh [2]: 0%
- %Inh [3]: 0%
- %Inh [4]: 0%
- %Inh [5]: 0%
- %Inh [6]: 0%
- %Inh [7]: 0%
- %Inh [8]: 0%
- %Inh [9]: 0%
- %Inh [10]: 0%
- %Inh [11]: 0%
- %Inh [12]: 0%
- %Inh [13]: 10%
- %Inh [14]: 0%
- %Inh [15]: 0%
- %Inh [16]: 0%
- %Inh [17]: 0%
- %Inh [18]: 0%
- %Inh [19]: 34%
- %Inh [20]: 0%

SMILES: c1ccc(-c2n[nH]cc2-c2ccnc3ccccc23)nc1 [GW271431]
- %Inh [1]: 0%
- %Inh [2]: 23%
- %Inh [3]: 28%
- %Inh [4]: 13%
- %Inh [5]: 23%
- %Inh [6]: 0%
- %Inh [7]: 0%
- %Inh [8]: 19%
- %Inh [9]: 25%
- %Inh [10]: 0%
- %Inh [11]: 17%
- %Inh [12]: 30%
- %Inh [13]: 0%
- %Inh [14]: 0%
- %Inh [15]: 24%
- %Inh [16]: 0%
- %Inh [17]: 34%
- %Inh [18]: 0%
- %Inh [19]: 0%
- %Inh [20]: 0%

SMILES: COCCNC(=O)c1ccc(-c2cc(C(=O)NC3CC3)cc(F)c2C)cc1 [GW868318]
- %Inh [1]: 51%
- %Inh [2]: 5%
- %Inh [3]: 10%
- %Inh [4]: 0%
- %Inh [5]: 14%
- %Inh [6]: 7%
- %Inh [7]: 10%
- %Inh [8]: 8%
- %Inh [9]: 13%
- %Inh [10]: 7%
- %Inh [11]: 3%
- %Inh [12]: 16%
- %Inh [13]: 16%
- %Inh [14]: 3%
- %Inh [15]: 15%
- %Inh [16]: 33%
- %Inh [17]: 6%
- %Inh [18]: 12%
- %Inh [19]: 11%
- %Inh [20]: 24%

SMILES: COc1ccc(Nc2nccc(N3CCC(NC(=O)Nc4cccc(C(C)=O)c4)C3)n2)cc1 (centres unmarked) [GSK1379731]
- %Inh [1]: 0%
- %Inh [2]: 13%
- %Inh [3]: 40%
- %Inh [4]: 0%
- %Inh [5]: 37%
- %Inh [6]: 0%
- %Inh [7]: 0%
- %Inh [8]: 1%
- %Inh [9]: 11%
- %Inh [10]: 0%
- %Inh [11]: 0%
- %Inh [12]: 1%
- %Inh [13]: 0%
- %Inh [14]: 0%
- %Inh [15]: 0%
- %Inh [16]: 0%
- %Inh [17]: 79%
- %Inh [18]: 0%
- %Inh [19]: 0%
- %Inh [20]: 2%

SMILES: O=c1cc(N2CCOCC2)nc2n(Cc3cccc4ccccc34)ccn12 [GSK2333389]
- %Inh [1]: 32%
- %Inh [2]: 4%
- %Inh [3]: 15%
- %Inh [4]: 0%
- %Inh [5]: 0%
- %Inh [6]: 0%
- %Inh [7]: 0%
- %Inh [8]: 0%
- %Inh [9]: 0%
- %Inh [10]: 0%
- %Inh [11]: 0%
- %Inh [12]: 0%
- %Inh [13]: 0%
- %Inh [14]: 0%
- %Inh [15]: 0%
- %Inh [16]: 0%
- %Inh [17]: 0%
- %Inh [18]: 12%
- %Inh [19]: 0%
- %Inh [20]: 0%

SMILES: C[C@@H](Oc1cc(-n2cnc3ccc(NC(=O)NC(C)(C)C)cc32)sc1C(N)=O)c1ccccc1Cl [GSK346294]
- %Inh [1]: 35%
- %Inh [2]: 32%
- %Inh [3]: 19%
- %Inh [4]: 2%
- %Inh [5]: 11%
- %Inh [6]: 9%
- %Inh [7]: 0%
- %Inh [8]: 18%
- %Inh [9]: 23%
- %Inh [10]: 3%
- %Inh [11]: 3%
- %Inh [12]: 24%
- %Inh [13]: 11%
- %Inh [14]: 0%
- %Inh [15]: 13%
- %Inh [16]: 0%
- %Inh [17]: 4%
- %Inh [18]: 0%
- %Inh [19]: 9%
- %Inh [20]: 8%

SMILES: CCCCCc1nc2c(N)ncnc2n1CCCCC [SKF-97255]
- %Inh [1]: 0%
- %Inh [2]: 0%
- %Inh [3]: 0%
- %Inh [4]: 15%
- %Inh [5]: 0%
- %Inh [6]: 0%
- %Inh [7]: 0%
- %Inh [8]: 6%
- %Inh [9]: 0%
- %Inh [10]: 21%
- %Inh [11]: 0%
- %Inh [12]: 0%
- %Inh [13]: 25%
- %Inh [14]: 0%
- %Inh [15]: 0%
- %Inh [16]: 0%
- %Inh [17]: 10%
- %Inh [18]: 0%
- %Inh [19]: 9%
- %Inh [20]: 0%

SMILES: N#Cc1c(N2CCOCC2)sc(-c2ccn[nH]2)c1-c1ccc(Cl)cc1
- %Inh [1]: 13%
- %Inh [2]: 12%
- %Inh [3]: 19%
- %Inh [4]: 72%
- %Inh [5]: 24%
- %Inh [6]: 0%
- %Inh [7]: 0%
- %Inh [8]: 47%
- %Inh [9]: 0%
- %Inh [10]: 4%
- %Inh [11]: 0%
- %Inh [12]: 0%
- %Inh [13]: 0%
- %Inh [14]: 0%
- %Inh [15]: 11%
- %Inh [16]: 0%
- %Inh [17]: 7%
- %Inh [18]: 0%
- %Inh [19]: 5%
- %Inh [20]: 31%

SMILES: O=C(Nc1n[nH]c2cc(-c3cccc(F)c3)ccc12)C1CC1 [SB-735464]
- %Inh [1]: 0%
- %Inh [2]: 0%
- %Inh [3]: 22%
- %Inh [4]: 0%
- %Inh [5]: 31%
- %Inh [6]: 19%
- %Inh [7]: 1%
- %Inh [8]: 0%
- %Inh [9]: 27%
- %Inh [10]: 0%
- %Inh [11]: 18%
- %Inh [12]: 14%
- %Inh [13]: 10%
- %Inh [14]: 2%
- %Inh [15]: 9%
- %Inh [16]: 23%
- %Inh [17]: 0%
- %Inh [18]: 27%
- %Inh [19]: 0%
- %Inh [20]: 8%

SMILES: NCCNS(=O)(=O)c1ccc(-c2ccnc3[nH]ccc23)cc1 [GSK977617]
- %Inh ([1]; 1 µM): 69% and 81%
- %Inh ([2]; 1 µM): 52% and 70%
- %Inh ([3]; 1 µM): 78% and 72%
- %Inh ([4]; 1 µM): 44% and 21%
- %Inh ([5]; 1 µM): 58% and 42%
- %Inh ([6]; 1 µM): 16% and 6%
- %Inh ([7]; 1 µM): 2% and 0%
- %Inh ([8]; 1 µM): 42% and 23%
- %Inh ([9]; 1 µM): 42% and 20%
- %Inh ([10]; 1 µM): 59% and 44%
- %Inh ([11]; 1 µM): 31% and 9%
- %Inh ([12]; 1 µM): 37% and 16%
- %Inh ([13]; 1 µM): 19% and 21%
- %Inh ([14]; 1 µM): 0% and 14%
- %Inh ([15]; 1 µM): 13% and 15%
- %Inh [16]: 0%
- %Inh ([17]; 1 µM): 9% and 0%
- %Inh [18]: 0%
- %Inh [19]: 0%
- %Inh [20]: 0%
